This is a sample that favours compounds with a hit; in the whole collection about 11% have one here.
Gal4-VP16 FLuc – Gal4-VP16 reporter inhibition counter-screen. hit rate 3.5% among 310,000. AID 2546. Drosophila S2 Gal4-VP16 UAS-luciferase, luminescence, 20 h. Potency, µM (doses to about 53.6 µM), inactives show at the top dose activity, negative = inhibition, hits mostly inhibitors;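 also: Gal4-VP16 expression switched on by copper sulfate through the metallothionein promoter; potency is read from the fitted curve at half-maximal effect; % is scaled to controls: 0 for no effect and ±100 for the full control effect; nearly all actives have a fitted effect of over 50% in size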
MCF10A rereplic – induces DNA re-replication in MCF 10a normal breast cells | MCF 10A DNA re-replication, Hoechst nuclear intensity, 48 h | Potency, µM (top dose mostly 46.1 µM), inactives show at the top dose activity, positive = re-replication, usual class: activators | hit rate 2.9% among 350,000 | AID 624296; also: potency is read from the fitted curve at half-maximal effect; % of control where 0% means no effect; nearly all actives have a fitted effect of over 50% in size
IL-1B inflam inh – inhibitors of inflammasome signaling (IL-1 beta secretion); THP-1 LPS/ATP IL-1B secretion, AlphaLISA, 16 h; hits give low values; activity change, % at 57.5 µM; hit rate 4.7% among 360,000; AID 743279; in the data active = activity change below about -50%; inconclusive = mostly about -30% to -49%; also: % is scaled to controls: 0 for no effect and ±100 for the full control effect
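THP-1 cells pretreated 1 hr with compounds (up to 57.5 uM final), then stimulated with LPS (250 ng/mL final) plus ATP (1.25 mM final); secreted IL-1B measured by AlphaLISA after 16 hr, decreased signal indicating inhibition.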
SW480 rereplic – induces DNA re-replication in SW480 colon adenocarcinoma cells. SW480 DNA re-replication, Hoechst DNA content imaging, 48 h. hit rate 1.8% among 340,000. AID 624297. Potency, µM (top dose mostly 46.1 µM), for the others: at the top dose re-replication activation, most hits filed as activators; also: potency is read from the fitted curve at half-maximal effect; % of control where 0% means no effect; nearly all actives have a fitted effect of over 55% in size
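Image-based DNA-content assay: after two days of treatment, nuclei were labelled with the DNA dye Hoechst and imaged, and hits were compounds raising the count of nuclei showing high fluorescence intensity.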
RORg inh – ROR gamma (mouse) transcription inhibition; P51450; Drosophila S2 Gal4-RORgamma UAS-luciferase reporter, 20 h; Potency, µM (top dose mostly 53.6 µM), inactives show at the highest dose activity change, negative = inhibition, usual class: inhibitors; hit rate 5.4% among 310,000; also: potency is read from the fitted curve at half-maximal effect; % is scaled to controls: 0 for no effect and ±100 for the full control effect; nearly all actives have a fitted effect of over 60% in size
Target sequence (P51450 whole entry, looked up, the tested form may be a part): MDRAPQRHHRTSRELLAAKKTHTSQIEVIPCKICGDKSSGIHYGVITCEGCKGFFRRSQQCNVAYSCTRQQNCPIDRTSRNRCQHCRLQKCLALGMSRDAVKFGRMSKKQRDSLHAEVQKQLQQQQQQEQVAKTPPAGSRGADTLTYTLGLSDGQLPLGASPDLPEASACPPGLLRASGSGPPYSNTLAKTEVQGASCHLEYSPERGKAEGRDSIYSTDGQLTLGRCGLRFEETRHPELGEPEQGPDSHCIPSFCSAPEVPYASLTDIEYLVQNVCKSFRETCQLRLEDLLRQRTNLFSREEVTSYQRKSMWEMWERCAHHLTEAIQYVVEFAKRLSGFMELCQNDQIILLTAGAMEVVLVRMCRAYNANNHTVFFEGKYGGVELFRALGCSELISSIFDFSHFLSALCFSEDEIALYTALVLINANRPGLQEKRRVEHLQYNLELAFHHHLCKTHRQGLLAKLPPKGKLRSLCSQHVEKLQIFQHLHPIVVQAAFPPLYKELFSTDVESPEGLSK
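Compounds are pin-transferred onto Drosophila Schneider cells expressing a copper-inducible Gal4–ROR gamma transactivation domain fusion. After 1 hr, copper sulfate is added to 700 uM final; luciferase is read 20 hr later.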
Numbers without * were called inactive; i = inactive; u = inconclusive; x = not tested or not shown; [ ] = remark or other dose. Unless noted, calls follow the shape of the dose curve; as a rule, active = well fitted curve in the direction sought with a large enough effect; inconclusive = small, poorly fitted or top-dose-only effect, or another doubt; inactive = no such curve, though single readings can be large; an effect the other way counts as inactive or inconclusive.

SMILES | Gal4-VP16 FLuc | MCF10A rereplic | IL-1B inflam inh | SW480 rereplic | RORg inh
CC(C)COC(=O)N1CCCCC1c1cc(C(=O)NCc2ccccc2)no1 (configuration not stated) | x | x | -10 | x | x
N#Cc1ccc2c(c1)C[C@]1(CCCCN3C(=O)c4ccccc4C3=O)Oc3c(c(=O)oc4ccc(F)cc34)C2O1 | 4%[10 µM] | x | x | x | 7%[10 µM]
CCc1cc(C(=O)N2CCCC(C(=O)c3cccc(OC(C)C)c3)C2)n(C)n1 (configuration not stated) | -3% | 2% | 24 | 9% | u
CN(C)c1ccc(C(=O)Nc2nnc(C3=COCCO3)o2)cc1 | 2.8µM* | -1% | -2 | -6% | 1.6µM*
Clc1ccc(CN2C3=NCCCN3c3ccccc32)c(Cl)c1 | -4% | -1% | -73* | -10% | -3%
Cc1ccc(F)cc1NC(=S)NCCc1ccccc1 | -92% | 47% | -15 | u | u
O=C1CN(C(=O)COC(=O)c2cc(Cl)ccc2[N+](=O)[O-])c2ccccc2N1 | x | x | 14 | x | x
O=C(/C=C/c1ccccc1)NC(=S)N1CCSCC1 | 10µM* | -6% | 27 | -3% | 7.9µM*
COc1ccc(-c2csc(N(CC(C)C)C(=O)c3ccco3)n2)cc1 | 6% | 18µM* | -6 | u | 21%
O=c1[nH]c2cc(Br)cnc2nc1/C=C(\O)c1ccc(F)cc1 | -12% | 7.3µM* | -10 | 18% | 4%
Cc1cccc(N2CCN(C(=O)/C=C/c3cccs3)CC2C)c1 (configuration not stated) | -3% | 17% | -11 | u | 31%
COc1ccc(CC2(CO)CCN(S(=O)(=O)c3cccc4cccnc34)CC2)cc1 | -6% | -23%[9.22 µM] | -2 | -3% | 31%
O=C(NC(=S)Nc1ccccc1N1CCN(C(=O)c2ccccc2)CC1)c1ccccc1F | u | u | i | 8% | 13µM*
CC1=CNC(=O)CC(C)(C)C1 | x | x | 14 | x | x
O=C(C[N+]1(CC#Cc2ccccc2)CCCCC1)c1ccc(Cl)cc1 | 11% | 2% | -57* | -1% | 9%
CCOC(=O)c1c(CCl)nc2ccccc2c1-c1ccccc1 | -1% | u | -19 | u | -16%
O=C1Nc2cccnc2N(C(=O)CCl)c2ccccc21 | -22% | 15µM* | -96* | 15µM* | u
COc1cccc(C(O)c2ncc(-c3cccc4ccccc34)[nH]2)c1 (configuration not stated) | x | x | -8 | x | x
Cc1cc(C(=O)N/N=C2\CC(=O)c3ccccc32)c(C)n1-c1ccc(F)cc1 | -11% | 0% | 25 | 16µM* | 13%
CC[C@]12c3[nH]c4cc(CCC(=O)N(C)C)ccc4c3CCN1C(=O)[C@@H](CC(=O)NCCC1=CCCCC1)C[C@@H]2C(=O)N1CCN(C(=O)c2ccco2)CC1 | x | u | 3 | -1% | x
CCOC(=O)C1(CCOc2ccccc2)CCN(Cc2ccc3c(c2)OCCO3)CC1 | -4% | u | -88* | u | 1%
CC(OC(=O)c1cnc(Cl)c(Cl)c1)C(=O)NCc1ccccc1 (configuration not stated) | x | -8% | -87* | -4% | x
Cc1nn2c(COc3ccc(NC(=O)c4ccccc4Cl)cc3)nnc2c2ccccc12 | -8% | 2.9µM* | u | 8.2µM* | 39%
CCNc1nc2c(c(=O)[nH]c(=O)n2C)n1CCCc1ccccc1 | 7% | 10% | 7 | 4% | 3%
c1ccc(Nc2nc(-c3ccc4c(c3)OCO4)nc3ccccc23)cc1 | 4% | x | x | x | 24%
SMILES | Gal4-VP16 FLuc | MCF10A rereplic | IL-1B inflam inh | SW480 rereplic | RORg inh
O=C(C1=C(c2ccccc2)C(=O)c2ccccc2C1=O)c1ccccc1 | 11µM* | 5.2µM* | -104* | 7.3µM* | 11µM*
Cc1nn(-c2ccccn2)c2c1C(=O)CC(C)(C)C2N=[N+]=[N-] (configuration not stated) | x | u | -29 | 40% | x
C=CCOC(=O)C(C#N)c1nc2ccccc2nc1N1CCN(Cc2ccc3c(c2)OCO3)CC1 (configuration not stated) | -4% | 7% | -52* | 3% | 0%
NS(=O)(=O)c1ccc(N2CCOCC2)c(C(=O)NCc2ccc3c(c2)OCO3)c1 | x | 20% | 9 | u | x
O=[N+]([O-])c1cccc(S(=O)(=O)NCc2ccncc2)c1 | 10µM* | -8% | 57 | -2% | 23%
Nc1c(CNCc2nnn(Cc3ccccc3)c2N)nnn1Cc1ccccc1 | x | x | -8 | x | x
NC(=O)C(c1ccc(Cl)cc1)c1ccc(Sc2ccc(Cl)cc2)nn1 (configuration not stated) | 14µM* | -4% | u | -4% | u
Cc1ccccc1N(Cc1cc(=O)[nH]c2ccccc12)C(=O)CCl | -27% | x | x | x | u
O=C1Cc2ccccc2C(=O)N1 | x | x | 107 | x | x
O=C1CCCCC1C(Nc1ccc(Br)cc1)c1ccccc1 (configuration not stated) | -5% | u | -72* | -8% | -17%
CCC1Oc2ccc(C)cc2N(Cc2cccc(C)c2)C1=O (configuration not stated) | 0% | 12µM* | -2 | -4% | 3%
COc1ccc(C(CNC(=O)C(=O)NC2CCCC2)N2CCN(C)CC2)cc1 (configuration not stated) | x | 3% | 10 | -63% | x
CC(C)N(C(=O)CSc1nnc(C2CC2)n1C1CC1)c1ccccc1 | x | 24% | 7 | -579% | x
Cc1onc(-c2ccccc2)c1NC(=O)Nc1c(-c2ccccc2)noc1C | 5% | -15% | 28 | -6% | 3%
COc1cc(/C=N/NC(=O)c2cc(-c3ccccc3)nc3ccccc23)ccc1O | -9% | 16% | 48 | 0% | -17%
O=C(Nc1ccc2[nH]c(=S)sc2c1)c1ccccc1 | 10% | 6% | -18 | -5% | -23%
C[C@H]([C@H](O)c1ccccc1)N(C)C(=O)CN | 2% | -7% | 17 | -15% | 0%
CN(CCCN1c2ccccc2CCc2ccccc21)CC(=O)c1ccc(Cl)cc1 | -3% | 33µM* | x | u | 8%
Cc1cccc(C)c1N1C(=O)c2ccccc2NC(=O)C1C(=O)NCCc1ccccc1F (configuration not stated) | x | x | 0 | x | x
CCOC(=O)c1c(NC(=O)CN(CC)CC)sc2c1CCC2 | u | u | -7 | -3% | 13µM*
CCCCC(=O)Nc1ccc(Br)cn1 | u | -7% | -14 | -6% | u
COc1cccc2cc(C(=O)NCc3ccco3)c(=Nc3ccc(C(=O)O)cc3)oc12 | -11% | u | -85* | u | u
N/C(=N\O)c1cn(Cc2ccccc2Cl)c2ccccc12 | -5% | 27% | -66* | -6% | 8%
Cc1ccccc1OCC(=O)NNC=O | -1% | 9%[9.22 µM] | 0 | -41% | -12%
CC(=O)Nc1ccc(S(=O)(=O)N2c3ccc(F)cc3CCC2C)cc1 (configuration not stated) | x | u | 75 | 18µM* | x
O=[N+]([O-])c1ccc(CS(=O)(=O)c2ncn[nH]2)cc1 | -12% | 4% | 7 | 1% | 30%

Screens (PubChem BioAssay)
